# LYP inh 2 – inhibitors of human LYP (PTPN22) phosphatase; Q9Y2R2; recombinant LYP catalytic domain, DiFMUP fluorescence; inhibition, % at 2 µM; 96,000 compounds, 0.21% hits; AID 640;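 active means inhibition at 2 µM at or above a set limit, the screen mean plus 3 SD, cut at about 24% in these data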;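 further: 0% = DMSO with enzyme and 100% = enzyme fully blocked by orthovanadate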
# ERa coact pot – ER-alpha (human) coactivator binding potentiation; P03372; TR-FRET ERalpha-LBD/SRC-Cy5 coactivator binding, 2 h; 100 = basal binding, no effect; coactivator binding (% of control), % at 25.6 µM; 86,000 compounds, 1.3% hits; in the data active means activity above about 200%;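 further: binding measured in presence of low estradiol as agonist stimulus; 0% = peptide alone without receptor and 100% = receptor with peptide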
# Target sequence (P03372 whole entry, looked up, the tested form may be a part): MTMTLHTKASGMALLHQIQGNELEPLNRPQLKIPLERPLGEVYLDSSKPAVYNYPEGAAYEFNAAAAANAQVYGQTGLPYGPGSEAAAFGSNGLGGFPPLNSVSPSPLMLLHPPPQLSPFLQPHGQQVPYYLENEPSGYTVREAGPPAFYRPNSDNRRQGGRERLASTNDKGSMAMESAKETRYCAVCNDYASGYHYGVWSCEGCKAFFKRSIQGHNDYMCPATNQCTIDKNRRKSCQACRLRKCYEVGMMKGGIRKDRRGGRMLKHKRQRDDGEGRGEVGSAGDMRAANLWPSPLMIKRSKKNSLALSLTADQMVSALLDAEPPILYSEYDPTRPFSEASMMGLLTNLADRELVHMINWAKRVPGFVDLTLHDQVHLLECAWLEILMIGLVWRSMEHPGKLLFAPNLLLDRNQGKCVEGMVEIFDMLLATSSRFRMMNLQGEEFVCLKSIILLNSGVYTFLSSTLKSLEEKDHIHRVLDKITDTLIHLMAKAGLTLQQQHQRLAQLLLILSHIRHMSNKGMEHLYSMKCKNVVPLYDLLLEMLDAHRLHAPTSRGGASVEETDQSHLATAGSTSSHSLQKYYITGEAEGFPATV
# ERb SRC1 inh – ER-beta (human) coactivator binding inhibition. Q92731. TR-FRET ER-beta LBD / SRC1-Cy5 peptide binding; receptor agonist-loaded with 1 µM estradiol. inhibition, % at 25.6 µM. 86,000 compounds, 1.3% hits. AID 633;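 active means compounds whose percent inhibition of the receptor-coactivator binding signal exceeds about 50% in the single-dose screen, limit read from the data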;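 further: 0% = receptor plus peptide wells without compound and 100% = peptide-only wells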
# ERa coact inh – ER-alpha (human) coactivator binding inhibition; TR-FRET ER-alpha LBD / SRC-1 peptide, estradiol-bound; inhibition, % at 25.6 µM; 86,000 compounds, 1.7% hits; P03372; in the data active means inhibition above about 50%;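 further: 0% = receptor plus peptide control and 100% = peptide only without receptor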
# PTPN22 act – increases human PTPN22 phosphatase activity | Q9Y2R2 | recombinant LYP, DiFMUP fluorescence; 0 = plate median, 100 = signal doubled | activation, % at 2 µM | 96,000 compounds, 0.11% hits | AID 697;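 active means activation at 2 µM above a set limit, the mean plus 5 SD, cut at about 37% in these data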
# FAK blocker – blocks human focal adhesion kinase activity | 97,000 compounds, 0.84% hits | biochemical FAK kinase activity assay | inhibition, %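 (tested at 7 µM)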 | Q05397; in the data active means inhibition above about 19%;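 further: 0% = DMSO and 100% = reference compound high control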
# * = called active by the depositor; . = no result shown; + = active, no number; [ ] = remark or other dose. Rows were chosen to be rich in hits. Some 3.4% of all compounds tested hit in one or more screens of this group.
SMILES,LYP inh 2,ERa coact pot,ERb SRC1 inh,ERa coact inh,PTPN22 act,FAK blocker
O=C(Nc1ccncc1)C1COc2ccccc2O1 (configuration not stated),-35,110,-10,-3,32,-2
CCOc1ccc2nc(NC(=O)CCC(=O)c3cccs3)sc2c1,-6,62,51*,60*[fluorescence artefact?],7,1
COc1ccc(Br)cc1CNC(=O)C1CCCN(c2nc3ccccc3o2)C1 (configuration not stated),-2,102,28,64*,-1,-1
COc1ccc(C(=O)N2CCC(C(=O)Nc3ccccc3OC)CC2)cc1,-12,223*[fluorescence artefact?],-15,-14,9,-2
CCC1/C(=N\O)CC(c2ccco2)NC1c1ccco1 (configuration not stated),-5,.,.,.,8,-1
Cc1cc(C)c2nc(SCC(=O)N3CCCCC3)c(C#N)cc2c1,0,181,17,-6,-2,-7
CC(C)COc1ccc(/C=C2/Sc3ccccc3C2=O)cc1,-5,.,.,.,9,-2
Fc1ccc(CSc2ncnc3c2oc2ccccc23)cc1,.,192,56*[fluorescence artefact?],44,.,.
COc1ccc(S(=O)(=O)N2CCc3ccccc32)cc1C(=O)OCc1nnc(-c2ccccc2)o1,-3,115,4,10,0,0
Cc1c(Br)cc(C(=O)NCc2ccco2)c(C)c1C,.,99,24,51*,.,.
c1ccc(-c2nn3c(Cn4nnc5ccccc54)nnc3s2)nc1,-9,27,50,85*[fluorescence artefact?],8,7
CC(C(=O)NC(=O)NC1CCCCC1)N1CCN(C(c2ccccc2)c2ccccc2)CC1 (configuration not stated),4,.,.,.,-6,-2
Cc1cc(C=O)c2c(c1)C=CC1(Oc3ccccc3C(=O)N1C)O2 (configuration not stated),5,91,8,-5,-5,4
O=C1CC(N2CCN(c3nc4ccccc4s3)CC2)C(=O)N1c1cccc(F)c1 (configuration not stated),1,97,-7,-10,-2,-1
COc1ccc(N2CSC3=C(C#N)C(c4cccs4)CC(=O)N3C2)cc1 (configuration not stated),-17,69,41,54*[fluorescence artefact?],13,-3
O=C(NCc1cccnc1)c1cc(S(=O)(=O)N2CCCCC2)ccc1Cl,-9,113,-12,-13,8,0
COc1ccc(NC(=O)CSc2ccc3c4c(cccc24)C(=O)c2ccccc2-3)cc1,26*,.,.,.,-22,4
CSCCC(NC(=O)c1ccco1)C(=O)OCC(=O)Nc1sccc1C#N (configuration not stated),-7,43,54*,56*[fluorescence artefact?],4,2
CCCNC(=O)c1c(NC(=O)C2COc3ccccc3O2)sc2c1CCCC2 (configuration not stated),-3,110,21,19,4,-3
COc1ccc(NC(=O)COC(=O)[C@@H]2CCCN2C(=O)c2cccs2)cc1,4,.,.,.,-5,0
CCC(=O)N1CCN(c2nc(-c3ccccc3)c3c(c2C#N)CCCC3)CC1,-12,94,-11,-1,8,4
C=CCn1c(SCC(=O)Nc2ncc(Cc3cc(Cl)ccc3Cl)s2)nnc1-c1ccncc1,-2,.,.,.,5,2
CCSCc1nnc(SCC(=O)Nc2cccc(SC)c2)n1C,-4,117,7,-14,1,0
CCn1nc(C(=O)OCC(=O)c2cc(C)n(Cc3cccs3)c2C)c2ccccc2c1=O,24*,149,-10,-2,-19,8
CCc1c(C)nc2cc(-c3ccc(OC)c(OC)c3)nn2c1NCC1CC1,5,.,.,.,-7,4
SMILES,LYP inh 2,ERa coact pot,ERb SRC1 inh,ERa coact inh,PTPN22 act,FAK blocker
O=C(NC1CCCC1)c1ccc2nc[nH]c2c1,-6,110,7,3,2,1
Cc1nc(SCC(=O)NCc2ccccc2)c2oc3ccccc3c2n1,10,+[fluorescence artefact?],-12,0,-8,0
Cc1cccc(NC(=S)NNC(=O)c2nn(C)cc2Cl)c1,7,.,.,.,-2,0
NC(=O)C1(N2CCCCC2)CCN(c2nc(-c3ccc(Br)cc3)cs2)CC1,-6,108,24,71*,10,6
COc1cccc(-n2nnc3c(=O)n(Cc4cccc(F)c4)cnc32)c1,8,269*,17,19,-6,1
Cc1ccc(CC(=O)NCc2ccc3c(c2)OCO3)cc1,2,111,0,14,1,-2
Cc1cc(C)c(S(=O)(=O)NCCn2c(C)cc3ccccc32)c(C)c1,-8,146,1,0,5,-1
CCCNS(=O)(=O)c1cccc(C(=O)NC2CCCc3ccccc32)c1 (configuration not stated),4,.,.,.,-5,1
C=CCOC(=O)C1=C(C)NC(SCC(=O)Nc2ccc(C)c(Cl)c2)=C(C#N)C1c1ccco1 (configuration not stated),-2,107,-10,94*[fluorescence artefact?],-1,3
CCCC(=O)Nc1ccc(-c2nc3cc(C)c(C)cc3o2)cc1,-1,168,43,69*[fluorescence artefact?],0,8
CC(=O)OC1=C(C#N)Cn2ccc3cccc1c32,-6,63,46,61*[fluorescence artefact?],5,4
CC(C)CSc1nc2c(c(=O)[nH]c(=O)n2C)n1CCc1ccccc1,7,111,4,-6,-7,-4
N=c1c(S(=O)(=O)c2ccccc2)cc2c(=O)n3ccccc3nc2n1Cc1ccco1,5,49,79*[fluorescence artefact?],76*[fluorescence artefact?],-5,2
O=C(Cc1ccccc1)Nc1cccc(N2CCCC2)c1,-2,43,28,58*[fluorescence artefact?],1,11
CC(=O)c1cccc(NC(=O)CSc2nnc(-c3ccc(S(=O)(=O)N4CCCC4)cc3)o2)c1,6,261*,-8,-21,-8,-2
CCOC(=O)c1ccc(N2C(=O)c3n[nH]c(C)c3C2c2ccccn2)cc1 (configuration not stated),-5,47,32,12,5,-5
COC(=O)c1ccc(CSc2nc3ccccc3[nH]2)o1,-16,101,-4,0,12,2
COc1cc(NC(=O)c2noc3c2CCC3)c(OC)cc1Cl,.,25,86*[fluorescence artefact?],88*[fluorescence artefact?],.,.
Brc1ccc(-c2nnc(-c3cccnc3)c3conc23)cc1,-18,82,25,69*,13,-1
O=C(Cn1nnc(-c2ccc(N3CCOCC3)cc2)n1)OC1CCCCC1,8,208*,-3,2,-5,2
Cc1cc(NC(=O)c2c(F)cccc2Cl)n(-c2nc3ccccc3[nH]2)n1,-3,105,52*,2,0,0
COC(=O)C(/C=N/OCc1ccc([N+](=O)[O-])cc1)NC(=O)c1cccc(Cl)c1 (configuration not stated),-17,395*[fluorescence artefact?],20,24,17,2
CCOC(=O)C1=c2s/c(=C\c3cccnc3)c(=O)n2C(N)=C(C(=O)OC)C1c1cccnc1 (configuration not stated),-12,89,-15,45,10,2
Cc1ccc(S(=O)(=O)N(CC(=O)N2CCC(C)CC2)Cc2ccccc2F)cc1,4,99,-4,-2,-5,-1
COc1ccc(CNC(=O)c2noc3c2CCCCC3)cc1,.,100,-8,-7,.,.
